From PubChem BioAssay
NIH3T3 tox = NIH 3T3 cell cytotoxicity. AID 1345082. NIH 3T3 viability, CellTiter-Glo ATP luminescence, 48-72 h. Potency, µM (series often up to 96.7 µM), for the others: at the highest dose activity change, negative = cytotoxicity, hits mostly inhibitors. 94,000 compounds, 4.3% hits; further: nearly all actives have a fitted effect of over 55% in size
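First NIH 3T3 cells are plated at 400 cells/well; next compound is pinned in; then plates incubate 48 or 72 hr at 37 °C; finally CellTiter-Glo is added and luminescence read after 10 min.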
GPT2 inh = inhibitors of human GPT2 alanine aminotransferase; Potency, µM (highest dose often 57.7 µM), for the others: top-dose activity change, negative = inhibition, most hits filed as inhibitors; Q8TD30; 100,000 compounds, 0.25% hits; AID 1671188; Recombinant GPT2, coupled pyruvate oxidase/HRP Amplex Red fluorescence; further: nearly all actives have a fitted effect of over 60% in size
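Inhibition is scored from Amplex Red fluorescence generated when pyruvate oxidase and HRP act on pyruvate released by GPT2. Reactions contain 10ng/uL enzyme, 250uM a-KG and 2mM L-alanine and run 30 min at room temperature.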
HEK293 tox = kills HEK 293 cells; AID 1345083; Potency, µM (series often up to 115 µM), inactives show at the top dose activity change, negative = cytotoxicity, hits mostly inhibitors; HEK 293 viability, ATP luminescence (CellTiter-Glo), 48-72 h; 94,000 compounds, 6.6% hits; further: nearly all actives have a fitted effect of over 60% in size
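Luminescence from cellular ATP, measured with CellTiter-Glo, indicates HEK 293 viability. Cells plated at 250 cells/well are treated with compound for 48 or 72 hr at 37 degree Celsius before reagent addition.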
Luciferase inh = inhibitors of firefly (Photinus pyralis) luciferase; purified P. pyralis luciferase, luminescence, biochemical; Potency, µM (highest dose often 115 µM), usual class: inhibitors; 76,000 compounds, 2.5% hits; AID 1347043; further: nearly all actives have a fitted effect of over 65% in size
Target sequence (P08659 whole entry, looked up): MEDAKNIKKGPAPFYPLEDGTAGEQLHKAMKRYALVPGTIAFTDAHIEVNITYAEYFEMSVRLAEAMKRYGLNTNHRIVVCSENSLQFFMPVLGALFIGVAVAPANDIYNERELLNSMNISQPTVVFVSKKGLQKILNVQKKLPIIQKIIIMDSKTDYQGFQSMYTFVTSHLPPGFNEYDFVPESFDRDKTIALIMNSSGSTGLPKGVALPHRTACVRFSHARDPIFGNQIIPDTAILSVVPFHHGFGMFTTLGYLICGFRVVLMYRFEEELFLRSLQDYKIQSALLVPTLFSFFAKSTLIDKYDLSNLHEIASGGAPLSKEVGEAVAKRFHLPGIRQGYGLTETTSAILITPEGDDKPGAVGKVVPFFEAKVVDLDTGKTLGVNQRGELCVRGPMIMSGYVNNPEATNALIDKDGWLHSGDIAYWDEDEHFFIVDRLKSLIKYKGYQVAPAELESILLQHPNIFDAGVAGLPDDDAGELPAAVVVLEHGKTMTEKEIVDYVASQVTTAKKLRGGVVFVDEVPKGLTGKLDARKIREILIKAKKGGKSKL
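Cell-free enzyme assay, 10nM P. pyralis luciferase, luciferin and ATP each at 10uM. Inhibition profiled over a 6-point titration, read as luminescence.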
hNpr1 antagonist = blocks ANP-stimulated signaling of human Npr1 receptor; P16066; HEK293 hNpr1 GloSensor cGMP, ANP-stimulated luminescence; AID 1347048; Potency, µM (highest dose often 46.3 µM), without a hit: top-dose activity change, negative = inhibition, hits mostly inhibitors; 76,000 compounds, 1.6% hits; calls by dose curve; further: nearly all actives have a fitted effect of over 60% in size
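HEK293 cells stably expressing human Npr1 and cGMP GloSensor pGS-40F, loaded 2 h with 2% GloSensor reagent, given compound 30 min at room temperature. Luminescence read before and 20 min after 0.1 nM hNppA.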
* marks the source's active call; other numbers are inactive results; i = inactive; ? = inconclusive; · = no result given; ! = a repeat was not active; [ ] = remark or other dose. Compounds with a hit are over-represented: about 10% of the library has one in this group of screens. Unless noted, the call rests on the fitted dose curve; in most records, active means well fitted curve in the direction sought with a large enough effect; inconclusive means small, poorly fitted or top-dose-only effect, or another doubt; inactive means no such curve, though single readings can be large; an effect the other way counts as inactive or inconclusive. On the % scale 0 is the no-effect control and ±100 the full control effect; potency means the concentration at half of the fitted maximal effect.

SMILES | NIH3T3 tox | GPT2 inh | HEK293 tox | Luciferase inh | hNpr1 antagonist
Cc1nc(C2CC(O)C2)cc(N2CCN(c3cnn(C)c(=O)c3)CC2)n1 (centres undefined) | -1% | 2% | i | i | 2%
Cc1nn2c(c1-c1ccccc1OCc1ccccc1)N(C(=O)C(C)C)CCC2 | 89µM* | -9%[88.5 µM] | 32µM* | i | -1%[70.6 µM]
COCCN1CCCC2(CCN(C(=O)CCn3cncn3)C2)C1=O (centres undefined) | -3% | -15% | -1% | i | 1%
O=C(CN1C(=O)NC(c2ccc(Cl)cc2)C2=C1COC2=O)Nc1cccc(Br)c1 (centres undefined) | ? | -10% | 20µM* | ? | ?
O=C(NCc1ccccc1Cl)c1ccc2nnc(Cc3ccc(Cl)cc3)n2c1 | ? | 3% | ? | · | ·
Cc1ccc2nc(C3CCCN(Cc4cccs4)C3)[nH]c(=O)c2c1 (centres undefined) | -22% | i | ? | · | ·
CC/C(=C(\c1ccc(O)cc1)c1ccc(OCCNC)cc1)c1ccccc1 | · | -2% | · | · | ·
c1ccc(CCc2noc(-c3ccc(NCCN4CCCC4)nc3)n2)cc1 | ? | ? | ? | ? | -25%
Cc1nn(-c2ccc(C(C)C)cc2)c(C)c1[C@@H]1C=C[C@@H](NCc2ccccc2)C1 | 11µM* | 5%[88.5 µM] | 25µM* | 63µM* | -13%[70.6 µM]
COC(=O)[C@@H]1Cc2c([nH]c3ccccc23)[C@H]2C[C@@H](NCCNC(C)=O)C[C@@H](c3ccc(C(C)C)cc3)N21 | 28µM* | -2% | 13µM* | i | -25%
Cn1ncc2c(C(=O)NCc3ccccc3)cc(-c3cccc(F)c3)nc21 | ? | · | 40µM* | · | ·
CNC(=O)c1ccccc1Nc1nc(Nc2ccc(N3CCNCC3)cc2)ncc1Cl | · | -3% | · | · | ·
O=C(c1ccccc1)N1CCCCC1c1nc(-c2ccccc2)n[nH]1 (centres undefined) | ? | 0% | -8% | · | ·
COc1ccccc1C(=O)N1CCCC(C(=O)N2CCC(N3CCOCC3=O)CC2)C1 (centres undefined) | -19% | i | -1% | · | ·
Fc1ccc(-c2ccc3ncc(Nc4cc(F)cc(N5CCOCC5)c4)n3n2)cc1 | ? | ? | 63µM* | ? | ?
O=C(c1ccccc1)N1CCC(n2cc(-c3nc(-c4ccccc4)no3)nn2)CC1 | 40µM* | i | ? | i | 0%
Cc1cccc(S(=O)(=O)N2CCCN(C)c3ccccc32)c1 | ? | i | ? | i | -6%
O=C(CN1C2=NCCN2c2ccccc21)c1ccc(-c2ccccc2)cc1 | · | 2% | · | · | ·
Cc1ccc(OCC(=O)N2CC(c3noc(COc4ccccc4)n3)C2)cc1 | ? | -7% | ? | i | -6%
CS(=O)(=O)Nc1ccc(C2(C(=O)NCc3ccccc3Cl)CCCCC2)cc1 | 35µM* | i | ? | i | -18%
O=c1[nH]c2cc(C(F)(F)F)ccc2n1-c1cc(C(F)(F)F)ccc1O | · | -8% | · | · | ·
COc1ccc([C@H]2C[C@@H](O)[C@@H](O)[C@@H]2NCc2cccc(C#N)c2)cc1 | 89µM* | -21%[88.5 µM] | -24%[172 µM] | i | -3%[70.6 µM]
Cc1oc(C(O)c2cccc(O)c2)nc1C(=O)Nc1ccccc1 (centres undefined) | -20%[138 µM] | -5%[88.5 µM] | ? | ? | -23%[70.6 µM]
O=C(Cc1cccc(Cl)c1)N1CCC2(C1)C(=O)N(CCc1ccccc1)c1ccccc12 (centres undefined) | 45µM*! | i | 32µM* | i | 0%
C#CCNC(=O)c1nc(-c2cccc(F)c2)c2cnccn12 | ? | -3%[88.5 µM] | 63µM*! | i | -27%[70.6 µM]
Cc1cc(C)c(CNC(=O)c2nc(-c3cccnc3)cc3c2ccn3C(C)C)c(=O)[nH]1 | ? | i | 100µM* | i | -4%[70.6 µM]
COc1ccc(-c2cnc3[nH]cc(CC(=O)N4CCCC4)c3c2)cc1 | 7.9µM* | ? | 71µM* | 22µM* | ?
COc1cccc(-c2ccnc(-c3nnc(C)n3C3CCCCC3)c2)c1 | 89µM* | i | 71µM* | i | 0%[70.6 µM]
